Source: PubChem BioAssay (NCATS)
Records with an inconclusive call do not appear. A call without a number means that no potency is given here. Activity calls are given as the source filed them. The call rests on the fitted dose curve; in most records, active means well fitted inhibition curve with a large enough effect; inconclusive means small, poorly fitted or top-dose-only effect; inactive means flat fitted curve, though single readings scatter.

test system: CRL-7250; test: qHTS assay to identify novel small-molecules to repurpose for Merkel cell carcinoma treatment (AID 1296009); details: MCC and control cell lines, CellTiter-Glo viability, 72 h; series mostly up to 92 µM; further: nearly all actives have a fitted effect of over 60% in size
Procedure, shortened: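 CellTiter-Glo luminescence after 72 hr compound exposure at 37 degree celsius gave cell viability. Libraries NPC and MIPE were run as 8- and 11-point dose responses; RLUs normalized to DMSO (negative) and no-cell (cytotoxicity) controls.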

Compound	Potency	outcome
COc1cc(Br)c(S(=O)(=O)Nc2ccc(Cl)c(O[C@@H]3CCN(C)C3)c2)cc1OC	inactive	
CCn1c(=O)n([C@H]2CCCN(c3nccc(-c4cc5ccccc5o4)n3)C2)c2ccccc21	inactive	
O=[N+]([O-])c1ccc(Oc2ccc3c(c2)CCC(c2ccccc2)O3)nc1 (stereo not given)	inactive	
C=C1CCC2C(C)(C(=O)OC)CCCC2(C)C1CCC(C)CC(=O)O (stereo not given)	inactive	
COc1cc(Nc2nc3c(s2)CCCC3c2ccccc2)ccc1-n1cnc(C)c1 (stereo not given)		inactive [at 9.27 µM]
C/C(=C/CCC(CO)C1CCC2(C)C3CCC4C(C)(C)C(OC5OC(CO)C(O)C(O)C5O)CC(O)C45CC35CCC12C)COC1OC(CO)C(O)C(O)C1O (stereo not given)	inactive	
C=C1C(=O)OC2/C=C(\C)CC/C=C(\C(=O)O)CC/C=C(\C)CCC12 (stereo not given)	inactive	
C[C@@H]1C(=O)OC[C@H]2C(C(=O)O)=C[C@@H]3CC(C)(C)C[C@]312	inactive	
CC1(C)CC[C@]2(C(=O)O[C@@H]3O[C@H](CO[C@@H]4O[C@H](CO)[C@@H](O)[C@H](O)[C@H]4O[C@@H]4O[C@H](CO)[C@@H](O)[C@H](O)[C@H]4O)[C@@H](O)[C@H](O[C@@H]4O[C@H](CO)[C@@H](O)[C@H](O)[C@H]4O)[C@H]3O)CC[C@]3(C)C(=CCC4[C@@]5(C)CC[C@@H](O)[C@@](C)(C(=O)O[C@@H]6O[C@H](CO)[C@@H](O)[C@H](O)[C@H]6O)C5CC[C@]43C)[C@@H]2C1 (stereo not given in full)		inactive [at 9.27 µM]
COc1cc2ncnc(Nc3ccc(F)c(Cl)c3)c2cc1O	inactive	
COc1ccc(CCN(C)CCCOc2nsc(-c3ccccc3)n2)cc1OC	inactive	
Cc1cc(Nc2nc(NC(C)c3ncc(F)cn3)ncc2Cl)n[nH]1 (stereo not given)	inactive	
O=C(O[C@H]1[C@@H]2C[C@@H]3OC[C@@](O)([C@H]2[C@H](O[C@@H]2O[C@H](CO)[C@@H](O)[C@H](O)[C@H]2O)O3)[C@@H]1O)c1ccccc1	inactive	
COc1cc(OC)cc(-c2ccc3c(-c4ccc(F)cc4)[nH]nc3n2)c1	inactive	
CC(C)CCC[C@@H](C)[C@H]1CC[C@H]2[C@@H]3CC=C4C[C@@H](OC(=O)NCCN(C)C)CC[C@]4(C)[C@H]3CC[C@]12C	inactive	
COc1cc2ncnc(Nc3cccc(O)c3)c2cc1OC	inactive	
O[C@@](Cc1ncc(CC2(C(F)(F)F)CC2)[nH]1)(c1ccc(-n2cccn2)cc1)C(F)(F)F	inactive	
Cc1ccc(Sc2cncc3sc(C(N)=O)cc23)cc1	inactive	

Compound	Potency	outcome
Cc1cc(C(=O)N2Cc3cnn(C)c3Nc3ccccc32)ccc1CNC(=O)N1CCN(Cc2cc(O)cc(O)c2)CC1	inactive	
COc1cc2c(c(O)c1OC/C=C(\C)CC/C=C(/C)CCC=C(C)C)CN(C(CCC(=O)O)C(=O)O)C2=O (stereo not given)	inactive	
O=C(Cn1c2ccccc2c2nc3n(c(=O)c21)CCS3)N1CCCC1	inactive	
CON(C)C(=O)[C@H](O)[C@H](Cc1ccccc1)NC(=O)c1cc2cc(Cl)ccc2[nH]1	inactive	
C[C@@H]1CC[C@]2(C)C(C[C@@H](O)[C@H](O)[C@]23CO3)[C@@]1(C)CCc1ccoc1 (stereo not given in full)	inactive	
CC1(C)CCCC2(C)C=C(C(=O)O)C(O)CC12 (stereo not given)	inactive	
C=C1CCC2C(C)(COC3OC(COC(=O)CC(=O)O)C(O)C(O)C3O)CCCC2(C)C1CCC1=CCOC1=O (stereo not given)	inactive	
C=C1CC23CC1CCC2C12OC(=O)C(C)(CCC1O)C2C3C(=O)O (stereo not given)	inactive	
COCC1OC(n2cnc3c(=O)[nH]cnc32)C(O)C1O (stereo not given)	inactive	
C#Cc1cnc2[nH]c(=O)n(C(CC)CC)c2n1	inactive	
CC(O)CCC1C(CO[C@@H]2O[C@H](CO)[C@@H](O)[C@H](O)[C@H]2O)CC(O)CC1(C)C (stereo not given in full)	inactive	
Cc1[nH]cnc1C1CCN(c2nc3cccc4c3n2CCC4=O)CC1	inactive	
C=C(C)[C@@H]1CC[C@](C)(O)[C@@H](OC(=O)c2ccccc2)C1	inactive	
COC(=O)c1cc(OC)cc(OC)c1C(=O)c1c(OC)cc2c(c1O)C1CCC(O)C(C)(O2)O1 (stereo not given)	inactive	
CC(=O)O[C@H]1C[C@@H](O)C(C)(C)C2C[C@@H](OC(C)=O)[C@@]3(C)C4=CCC(C(CO)CC(O)C5OC5(C)C)[C@]4(C)CCC3[C@]21C (stereo not given in full)	inactive	
Cn1c2ccc(NC(=O)c3ccccc3)cc2c(=O)n2nc(C(=O)O)cc12	inactive	
COc1cc(CCCO)ccc1O[C@@H]1O[C@H](CO)[C@@H](O)[C@H](O)[C@H]1O	inactive	
